Assay results published in PubChem BioAssay (NCI).
The panel holds about 79,000 compounds, 15% with a hit somewhere; the sample as a whole holds those more often. Values without a mark were called inactive. Activity calls are given as the source filed them. No stated cut-off is given here; in the data, active means growth inhibition above about 70%; inactive means the rest.

Key:
[1] = NCI Yeast Anticancer Drug Screen. Data for the rad50 strain (AID 155);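 further: 0% = growth of vehicle-only cultures of the same strain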; conditions: S. cerevisiae rad50 strain growth inhibition, hits give high values
Outline: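 Vehicle-treated cultures provide the reference for the growth inhibition reported for compound-exposed, repair-deficient yeast.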

[2] = NCI Yeast Anticancer Drug Screen. Data for the mec2-1 strain (AID 157); conditions: S. cerevisiae mec2-1 strain, hits give high values
Outline: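 Mutant yeast (mec2-1) grown with compound; growth inhibition relative to vehicle control reported.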

[3] = NCI Yeast Anticancer Drug Screen. Data for the sgs1 mgt1 strain (AID 161);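 further: 0% = growth of cultures given vehicle only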; conditions: S. cerevisiae sgs1 mgt1 strain, hits give high values
Outline: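 Growth of a repair-deficient yeast mutant was monitored after compound treatment and expressed as inhibition relative to vehicle-treated cultures.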

[4] = NCI Yeast Anticancer Drug Screen. Data for the cln2 rad14 strain (AID 165);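 further: 0% = growth equal to vehicle treated cultures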; conditions: S. cerevisiae cln2 rad14 strain, hits give high values
Outline: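 Readout is yeast growth inhibition versus vehicle-treated controls, using a strain with cln2 and rad14 alterations exposed to compound.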

[5] = NCI Yeast Anticancer Drug Screen. Data for the bub3 strain (AID 167); conditions: S. cerevisiae bub3 mutant strain, hits give high values
Outline: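 Mutant yeast screening strain plus compound; vehicle-treated cultures serve as the 0% inhibition reference.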

[6] = NCI Yeast Anticancer Drug Screen. Data for the mlh1 rad18 strain (AID 175); conditions: S. cerevisiae mlh1 rad18 strain growth inhibition, hits give high values
Outline: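 Genetically defined yeast (DNA repair-deficient) exposed to compounds; growth inhibition determined relative to vehicle.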

[7] = at 5.0 µM (retest, dose inferred, filed as 0.5)
[8] = at 50.0 µM (retest, dose inferred, filed as 5.0)

Compound	growth inhibition [1, 7]	growth inhibition [1, 8]	growth inhibition ([1]; at 50.0 µM)	growth inhibition [2, 7]	growth inhibition [2, 8]	growth inhibition ([2]; at 50.0 µM)	growth inhibition [3, 7]	growth inhibition [3, 8]	growth inhibition ([3]; at 50.0 µM)	growth inhibition [4, 7]	growth inhibition [4, 8]	growth inhibition ([4]; at 50.0 µM)	growth inhibition [5, 7]	growth inhibition [5, 8]	growth inhibition ([5]; at 50.0 µM)	growth inhibition [6, 7]	growth inhibition [6, 8]	growth inhibition ([6]; at 50.0 µM)
COc1ccc2c(c1)[n+]([O-])c(-c1ccc(Cl)c(Cl)c1)c(N)[n+]2[O-]	23%	98% (active)	99.5% (active)	26%	99% (active)	99.5% (active)	29%	99% (active)	99.7% (active)	38%	98% (active)	99.3% (active)	76% (active)	99% (active)	99.6% (active)	71% (active)	99% (active)	99.4% (active)
CC(=O)/C(=C\c1ccco1)C(=O)Nc1ccccc1	2%	23%	73.1% (active)	0%	21%	48.2%	13%	26%	80.2% (active)	6%	23%	92.4% (active)	-4%	58%	91.2% (active)	6%	37%	94.7% (active)
COc1ccc(Cc2c(-c3ccc(C)cc3)n[nH]c(=O)c2C2C(=O)N(c3ccccc3)N=C2c2ccccc2)cc1 (stereo not given)	98% (active)	95% (active)	97% (active)	99% (active)	96% (active)	95.3% (active)	97% (active)	97% (active)	98.2% (active)	98% (active)	97% (active)	96% (active)	63%	96% (active)	97.5% (active)	47%	94% (active)	96% (active)
CCCCCCCCNc1ccc(Cl)cc1	46%	96% (active)	91.8% (active)	26%	98% (active)	93% (active)	49%	97% (active)	98.2% (active)	25%	94% (active)	81.2% (active)	8%	97% (active)	74.1% (active)	40%	97% (active)	98% (active)
COc1ccc(C2SC(N)=Nc3c2c(C)nn3C(=O)c2ccccc2O)cc1OC (stereo not given)	-9%	74% (active)	53.3%	-15%	81% (active)	35.2%	-8%	70% (active)	75.3% (active)	-20%	24%	-19%	-19%	31%	74.3% (active)	1%	91% (active)	65.5%
O=C(Nc1ccccc1-c1nn(CN2CCNCC2)c(=S)n(CN2CCNCC2)c1=O)C(F)(F)F	0%	17%	7.5%	0%	10%	25.9%	-2%	13%	12.6%	-4%	10%	68.1%	1%	0%	8.65%	-2%	14%	38.6%
O=c1c(Cl)c(Cl)oc(Cl)c1Cl	42%	98% (active)	79.2% (active)	30%	99% (active)	98.3% (active)	45%	99% (active)	88% (active)	3%	99% (active)	94.5% (active)	43%	99% (active)	98.8% (active)	54%	98% (active)	97.2% (active)
CCNC(=O)NNc1ncnc2c1c(-c1ccc(Cl)cc1)cn2-c1ccc(C)cc1	-10%	98% (active)	96.7% (active)	-11%	98% (active)	97.7% (active)	5%	99% (active)	98.3% (active)	7%	97% (active)	96.5% (active)	0%	97% (active)	40%	-17%	98% (active)	97.2% (active)
O=C1C=CC(=Nc2cccc3c2-c2ccccc2C3)O1	98% (active)	99% (active)	99.6% (active)	99% (active)	99% (active)	99.6% (active)	99% (active)	99% (active)	99.7% (active)	88% (active)	99% (active)	99.4% (active)	99% (active)	99% (active)	99.7% (active)	99% (active)	99% (active)	85.6% (active)
O=C(Cc1nc2ccccc2s1)C(=O)Nc1ccc(Cl)cc1	2%	4%	8%	-1%	2%	23.1%	4%	0%	17.5%	2%	2%	75% (active)	5%	-2%	63.5%	1%	7%	3.3%
